This is one part of the list. Activity calls are given as the source filed them.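 Rule for the calls: active = compound that inhibits Clk2 kinase in the dose series, with an IC50 potency reported; inactive = no inhibition seen.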
biological target: Dual specificity protein kinase CLK2 (Homo sapiens) (UniProt P49760); test: Kinase Inhibition Study on Inhibitors of CDC-like Kinase 2 (Reaction Biology data); conditions: Reaction Biology kinase assay, 10 uM ATP
Description: NIH Molecular Libraries Probe Production Centers Network [MLPCN] NIH Chemical Genomics Center [NCGC] MLPCN Grant: 1R03MH084827-01 Assay Submitter (PI): Tom Misteli NCGC Assay Overview: Alternative splicing of pre-mRNAs plays a major role in the regulation of eukaryotic gene expression. Alternative splicing is now thought to be one of the primary reasons for the complexity of higher organisms leading to an average of three protein isoforms per gene. Aberrant splicing can lead to a number of diseases and is known to play a role in rare genetic diseases such as progeria syndrome. Hutchinson-Gilford Progeria Syndrome (HGPS) is a pediatric premature aging disease caused by a spontaneous mutation in the lamin A/C (LMNA) gene due to a single point mutation in the lamin A gene effecting 1 in 4 million people. To identify both specific splicing modulators of the lamin A gene as well as general splicing modulators, a cell-based HTS assay was developed using a minigene reporter system (AIDs, 1459 & 1487). […] This AID summarizes the characterization of lead compounds in Clk2.
All kinase reactions were performed using 10 uM ATP in the assay. 100% activity was taken from kinase reactions with DMSO alone (the vehicle used for compound stock solutions).

Chain of Dual specificity protein kinase CLK2 (Homo sapiens) (P49760 whole entry, looked up, canonical isoform): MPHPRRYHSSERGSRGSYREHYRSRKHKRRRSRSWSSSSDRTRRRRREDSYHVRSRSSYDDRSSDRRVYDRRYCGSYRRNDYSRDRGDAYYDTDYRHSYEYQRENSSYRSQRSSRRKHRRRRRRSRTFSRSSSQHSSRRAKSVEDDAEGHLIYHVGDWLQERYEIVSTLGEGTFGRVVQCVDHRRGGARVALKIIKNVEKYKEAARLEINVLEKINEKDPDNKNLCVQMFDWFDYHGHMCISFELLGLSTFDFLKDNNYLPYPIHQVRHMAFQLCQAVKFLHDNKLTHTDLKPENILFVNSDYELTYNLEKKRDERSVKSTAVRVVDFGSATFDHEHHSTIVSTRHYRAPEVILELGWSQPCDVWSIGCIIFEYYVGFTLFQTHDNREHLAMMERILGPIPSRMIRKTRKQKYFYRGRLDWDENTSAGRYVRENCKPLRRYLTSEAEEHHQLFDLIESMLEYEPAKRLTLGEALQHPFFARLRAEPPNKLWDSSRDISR

Potency, active:
CC(Nc1ncnc2ccc(-c3ccc4c(c3)OCO4)cc12)c1ccco1 (centres undefined) 8.37 µM
CN(Cc1cncn1C)c1ncnc2ccc(-c3ccc4c(c3)OCO4)cc12 15 µM
c1nc(N2CCOCC2)c2cc(-c3ccc4c(c3)OCO4)ccc2n1 1.67 µM
c1coc(CCNc2ncnc3ccc(-c4ccc5c(c4)OCO5)cc23)c1 0.801 µM

— PubChem BioAssay AID504427 (National Center for Advancing Translational Sciences (NCATS), 2011)
